Pf growth 48h: inhibits P. falciparum growth in the first generation, 48 h | P. falciparum luciferase growth in erythrocytes, 48 h | Potency, µM (titrated, usually from 28.7 µM), hits mostly inhibitors | 310,000 tested, 5.9% active | AID 504832
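First compound was added to culture medium, then infected red cells at 0.1% parasitemia and 2% hematocrit (final). After incubation at 37 C under 5% CO2, luciferase detection reagent was dispensed and light output recorded.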
Pf growth 96h: P. falciparum growth inhibition at 96 hour, primary screen for plastid delayed-death inhibitors. P. falciparum luciferase reporter growth, 96 h. Potency, µM (titrated, usually from 28.7 µM), actives largely listed as inhibitors. 320,000 tested, 6.9% active
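Two-generation exposure (96 h) targets delayed-death phenotype. Reporter parasites carrying integrated firefly luciferase, in red cells at 2% hematocrit and 0.05% parasitemia final, kept at 37 C, 5% CO2; luminescence loss indicates inhibition.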
CHX counter: counter-screen hit for Shiga toxin inhibitors, cycloheximide; cell reporter, cycloheximide protein synthesis inhibition counterscreen; max response, %; 300,000 tested, 12% active; in the data active = max response mostly above about 13%, no sharp cut-off; inactive = mostly below about 14%; note: read at 38.3 µM for the half of the compounds with a filed dose
HCV inh: HCV inhibition; Huh7.5.1 HCVcc-Cre infection, luciferase reporter, 44 h; Potency, µM (doses to about 41.8 µM), hits mostly inhibitors; 340,000 tested, 3.4% active
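Cells (1,000/well) were plated 4 h before compound, then infected with HCVcc-Cre virus (~0.5 moi). After 44 h further culture, infection was read as luciferase luminescence following a 15 min substrate incubation at room temperature.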
Shiga toxin inh: blocks Shiga toxin action in Vero cells; Vero cells, Shiga toxin protein synthesis inhibition reporter; inhibition, % at 38.7 µM; 290,000 tested, 9.2% active; in the data active = inhibition mostly above about 28%, no sharp cut-off; inactive = mostly below about 43%
AMA1 RON2 block: inhibitors of Plasmodium falciparum AMA1-RON2 interaction; AlphaScreen AMA1-biotinylated RON2 peptide binding; Potency, µM (titrated, usually from 58.2 µM), actives largely listed as inhibitors; 360,000 tested, 0.2% active; AID 720542; note: nearly all actives have a fitted effect of over 45% in size
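AMA1 (3D7) with his tag at 25 nM final met compounds first, then biotinylated RON2 peptide at 25 nM; detection used donor plus acceptor beads, 10 µg/mL apiece, read by AlphaScreen after 30 min at room temperature.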
Of the large screens only hits and unclear results are named; the others gave an inactive call. Only some compounds are listed: those with a hit (about 21% of all), similar ones and a draw of the others. Unless noted, calls come from the whole dose curve; as a rule, active = well fitted curve in the direction sought with a large enough effect; inconclusive = small, poorly fitted or top-dose-only effect, or another doubt; inactive = no such curve, though single readings can be large; an effect the other way counts as inactive or inconclusive.

COc1ccc(Nc2nc3c([nH]2)c(=O)[nH]c(=O)n3C)cc1	Pf growth 96h 13.1µM
O=C(COC(=O)c1ccc([N+](=O)[O-])s1)NCc1ccccc1	Pf growth 96h inconclusive
COc1ccc(CCNC(=O)Cn2nnc(C(=O)Nc3cccc(C)c3C)c2N)cc1OC	Pf growth 96h 1.9µM, HCV inh inconclusive
Cc1ccc(Nc2nc3ccccc3c(=O)[nH]2)cc1C	Pf growth 48h inconclusive, CHX counter 37.5, Shiga toxin inh 36.4
CC(NC(=O)c1ccc(OC2CCN(S(=O)(=O)N(C)C)CC2)cc1)C1CC1 (configuration not stated)	CHX counter 20
Cc1nc2ccccc2c(=O)[nH]1	none (no result: Pf growth 48h, Pf growth 96h)
CCOC(=O)C1(CCc2ccccc2)CCN(C(=O)c2cnc(C)cn2)CC1	CHX counter 29, Shiga toxin inh 83
Cn1nccc1C(=O)N/N=C/c1cccnc1	CHX counter 33.3, Shiga toxin inh 58.9
FC(F)(F)c1cccc(Nc2cc(-c3ccccc3)nc3ncnn23)c1	none
COc1ccccc1/C=C/C(=O)Nc1ccc2c(c1)OCCO2	Pf growth 96h 13µM, CHX counter 56, Shiga toxin inh 99
CC(=O)Nc1c(C(=O)O)oc2ccc(Cl)cc12	Pf growth 96h 2.62µM
CC(=O)c1ccc(NC(=O)C(C)Nc2ccc(Cl)cc2)cc1 (configuration not stated)	Pf growth 48h inconclusive
CCC(=O)NC(=S)Nc1ccc(-c2nc3ccccc3s2)cc1	CHX counter 49, Shiga toxin inh 69
Cc1cc(C(=O)CSc2cccc[n+]2[O-])c(C)n1-c1ccc(Br)cc1	Pf growth 96h 6.6µM, CHX counter 35, Shiga toxin inh 91 (no result: HCV inh, AMA1 RON2 block)
CCc1cc(SC#N)cc(C)c1NC(=O)CCl	Pf growth 48h 13µM, Pf growth 96h inconclusive, HCV inh inconclusive
COC(=O)Cn1c(C(=O)N2CCCC2)cc2c1C[C@H]1CN(C(=O)c3ccccc3)[C@@](Cc3ccc(OC)cc3)(C(=O)OC)[C@@H]21	none (no result: Pf growth 48h, Pf growth 96h, CHX counter, HCV inh, Shiga toxin inh)
COCCN=C1Sc2nc3c(C)cccc3cc2CN1Cc1ccco1	Pf growth 48h 8.3µM
N#CC[C@H](Cc1ccccc1)N1CCN(Cc2ccccc2)CCC1=O	none
O=[N+]([O-])c1ccc(N=Nc2ccc(O)cc2O)cc1	Pf growth 96h 0.329µM, HCV inh inconclusive (no result: Pf growth 48h)
C/C(CC(=O)Nc1ccccn1)=N\NC(=O)c1ccc2ccccc2c1	Pf growth 96h 1.9µM, CHX counter 15
CCCCn1c(NC(C)CC)nc2c1c(=O)[nH]c(=O)n2C (configuration not stated)	Pf growth 48h inconclusive, Pf growth 96h 4.65µM
O=c1c2ccccc2sn1-c1ccc(F)cc1	Pf growth 48h 10µM, Pf growth 96h inconclusive, HCV inh inconclusive (no result: CHX counter, Shiga toxin inh)
COCCN(C(=O)CSc1nnc(-c2ccccc2F)o1)c1c(N)n(Cc2ccccc2)c(=O)[nH]c1=O	none (no result: Pf growth 48h, Pf growth 96h, CHX counter, HCV inh, Shiga toxin inh)
COc1cccc(/C=C2\SC(=S)N(CC(=O)N(C)C3CCS(=O)(=O)C3)C2=O)c1 (configuration not stated)	none
CC(C)[C@H]1COC(c2cc(Cl)cc(Cl)c2)=N1	none (no result: Pf growth 48h, Pf growth 96h, HCV inh, AMA1 RON2 block)
CNc1cncc(-c2cnn(CC(C)C)c2)n1	none (no result: Pf growth 48h, Pf growth 96h, CHX counter, HCV inh, Shiga toxin inh)
O=C1NC(c2ccc(Cl)c([N+](=O)[O-])c2)Nc2ccccc21 (configuration not stated)	Pf growth 48h inconclusive, Pf growth 96h inconclusive, HCV inh inconclusive
O=C(COCC(=O)N/N=C/c1ccccc1F)N/N=C/c1ccccc1F	Pf growth 96h 9.3µM
CC(C)Cc1cc(C(=O)Nc2ccc(Br)cc2)no1	CHX counter 36
C=CCNS(=O)(=O)c1cc(S(=O)(=O)NCC=C)c(OC)cc1OC	Pf growth 96h 2.9µM
COc1cc(C(=O)Nc2ccc3c(c2)Cc2cc(NC(=O)c4cc(OC)c(OC)c(OC)c4)ccc2-3)cc(OC)c1OC	Pf growth 96h inconclusive, HCV inh inconclusive
CCCCNC(=S)N(CCO)Cc1cc2cc3c(cc2[nH]c1=O)OCCO3	Pf growth 96h inconclusive
CCOc1ccc(C(=O)N2CCN(c3ccccn3)CC2)cc1	none
O=C(Nc1cc(Oc2ccccc2)cc([N+](=O)[O-])c1)C12CC3CC(C1)CC(n1cnc(Cl)n1)(C3)C2	Pf growth 48h inconclusive, Pf growth 96h inconclusive, HCV inh 10µM
Cn1c(COc2ccccc2O)[n+](C)c2ccccc21	none
CCOC(=O)CC[C@H](NC(=O)Cn1cnc(C(=O)Nc2ccc(C)c(C)c2)n1)C(=O)OCC	none (no result: Pf growth 48h, Pf growth 96h, CHX counter, Shiga toxin inh)
CCCn1nnc(NC(=O)c2cccc(Cl)c2)n1	none
COC(=O)c1c(-c2ccc(F)cc2)csc1NC(=O)C1CCCO1 (configuration not stated)	CHX counter 26, HCV inh inconclusive
Brc1ccc(NC2=Nc3ccccc3CC2)cc1	CHX counter 56, Shiga toxin inh active
Cc1noc(C)c1NC(=O)Nc1ccc2c(c1)C(=O)N([C@H](C)CO)C[C@H](C)[C@@H](CN(C)S(=O)(=O)c1ccccc1)O2	none (no result: Pf growth 48h, Pf growth 96h, CHX counter, Shiga toxin inh)
O=C(CN1CCN(C(c2ccccc2)c2ccccc2)CC1)N1N=CCC1c1ccccc1 (configuration not stated)	Pf growth 48h inconclusive, Pf growth 96h 12µM, HCV inh inconclusive
CCc1cccc(C)c1NC(=S)N(CCOC)C(C)c1ccco1 (configuration not stated)	Pf growth 48h inconclusive
CCOc1ccc2nc(NC(=O)C3CCN(c4cnccn4)CC3)sc2c1	Pf growth 48h 9.28µM, HCV inh inconclusive
CCc1ccc(NC(=O)C(=O)NCC2CCCN2S(=O)(=O)c2cccs2)cc1 (configuration not stated)	Pf growth 48h inconclusive, HCV inh inconclusive (no result: CHX counter, Shiga toxin inh)
CCN=C1S/C(=C\c2ccc(O)c(OCC)c2)C(=O)N1CC	Pf growth 96h inconclusive, HCV inh inconclusive
O=C1C2C3C=CC(C4CC34)C2C(=O)N1/N=C/c1cccs1 (configuration not stated)	CHX counter 51, Shiga toxin inh 49
CC(=O)c1cc(C#N)c(SCc2ccccn2)nc1C	CHX counter 47, Shiga toxin inh 68
COc1ccc(C(=O)NCc2cc3ccccc3n2C)cc1	Pf growth 96h inconclusive, CHX counter 29 (no result: Shiga toxin inh)
CCCCc1ccc(NC(=O)CC(C)(C)C)cc1	Pf growth 96h inconclusive, CHX counter 144, Shiga toxin inh 164
CC(C)C[C@H]1CN=C(Nc2ccccc2)N1CCC1CCCCC1	Pf growth 96h 9.3µM
Cc1ccccc1Nc1nc(NCc2ccco2)c2ccccc2n1	Pf growth 48h inconclusive, CHX counter 19.4, HCV inh inconclusive, AMA1 RON2 block inconclusive
